# Data published in PubChem BioAssay (NCATS).
# Inconclusive results are not listed. Active and inactive are the calls of the source. Calls follow the shape of the dose curve; as a rule, active = well fitted inhibition curve with a large enough effect; inconclusive = small, poorly fitted or top-dose-only effect; inactive = flat fitted curve, though single readings scatter.
# Target: Calcium and integrin-binding protein 1 (Homo sapiens) (UniProt Q99828)
# Test: Primary qHTS for Identification of Calcium Integrin Binding Protein 1 (CIB1) Competitor (AID 1508620);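 also: GST tagged CIB1 binding a fluorescein labelled alphaIIb integrin peptide tracer; top concentration of the series differs between compounds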
# Conditions: CIB1-GST / FITC-alphaIIb peptide fluorescence polarization; series mostly up to 57.7 µM; activity change, negative = inhibition: at the top concentration
# Outline: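 CIB1-GST (1 uM final) and compound incubated 15 min at room temperature before adding FITC-alphaIIb peptide tracer (100 nM final). Competition for binding read by fluorescence polarization (ex 480, em 540) after another 15 min at room temperature.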
# % is scaled to controls: 0 for no effect and ±100 for the full control effect.
# Chain of Calcium and integrin-binding protein 1 (Homo sapiens) (Q99828 whole entry, looked up): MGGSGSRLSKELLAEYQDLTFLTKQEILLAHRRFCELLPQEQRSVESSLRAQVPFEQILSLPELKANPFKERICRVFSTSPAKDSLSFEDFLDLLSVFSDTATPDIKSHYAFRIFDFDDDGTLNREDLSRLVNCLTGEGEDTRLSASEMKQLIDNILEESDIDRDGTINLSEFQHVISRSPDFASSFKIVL
row,Structure (SMILES),"activity change, negative = inhibition"
1,COc1ccc2c(c1O)OC[C@H]1c3ccc(O)cc3O[C@@H]21,-1.08% [at 114 µM] (inactive)
2,CC(=O)O[C@H]1C[C@@H]2[C@]3(CC[C@]4(C)[C@@H](C5(C)CCC(C(C)(C)O)O5)[C@@H](O)C[C@@]24C)C[C@@]32CC[C@H](O[C@@H]3OC[C@@H](O)[C@H](O)[C@H]3O)C(C)(C)[C@H]12 (some centres not stated),0.913% [at 30.2 µM] (inactive)
3,CC(c1c[nH]c2ccccc12)C(O)C(=O)O (configuration not stated),1.62% [at 114 µM] (inactive)
4,C=CC1C(O[C@@H]2O[C@H](CO)[C@@H](O)[C@H](O)[C@H]2O)OC=C(C(=O)OC)C1Cc1nccc2c1[nH]c1ccccc12 (some centres not stated),-4.67% (inactive)
5,CC1[C@@H](O)[C@@H](O)C2[C@]3(C)C(C[C@H]4OC(=O)[C@H](O)[C@]1(O)[C@@]24C)C(C)(O)C[C@H](O)[C@H]3O (some centres not stated),-5.08% (inactive)
6,CC(=O)OC1C(O)CC(O[C@@H]2O[C@H](CO)[C@@H](O)[C@H](O)[C@H]2O)C2CCC3C(=O)OC(c4ccoc4)CC3(C)C21 (some centres not stated),-6.48% (inactive)
7,C=C1CC2C3(C)C(OC(C)=O)CC(=O)OC(C)(C)C3C(O)C(OC(C)=O)C2(C)C2C(=O)OC(C)C(=O)C12C (configuration not stated),2.69% (inactive)
8,C=C1CC/C=C(/CO)C(=O)C[C@@H]2[C@@H]1CC2(C)C,1.08% [at 114 µM] (inactive)
9,CCC1CC2C(C)=CC3CCCCC3C2(C)C2(OC(=O)C(C)(O)OC2=O)O1 (configuration not stated),-1.08% (inactive)
10,CC1(C)CC[C@]2(C(=O)O)CC[C@]3(C)C(=CCC4[C@@]5(C)CC[C@H](O[C@@H]6O[C@H](C(=O)O)[C@@H](O)[C@H](O)[C@H]6O)C(C)(CO)C5CC[C@]43C)C2C1 (some centres not stated),-5.54% [at 30.2 µM] (inactive)
11,CC(C)[C@H]1CCC(CO)=C[C@@H]1/C=C(\CO)C(=O)O,-0.828% [at 114 µM] (inactive)
12,CCC(=O)O[C@]1(C(=O)CCl)[C@@H](C)C[C@H]2[C@@H]3C[C@H](F)C4=CC(=O)C=C[C@]4(C)[C@@]3(F)[C@@H](O)C[C@@]21C,0.348% [at 114 µM] (inactive)
13,COc1cc(CCc2ccccc2)c(C(=O)O)c2c1CC(C(C)(C)O)O2 (configuration not stated),-3.57% (inactive)
14,CC1(C)CCCC2(C)C(CO)C3CCC2C31 (configuration not stated),-5.3% [at 114 µM] (inactive)
15,C=C1CCC2[C@@](C)(C=O)CCC[C@]2(C)[C@H]1CC/C(C)=C/CO (some centres not stated),-6.52% [at 114 µM] (inactive)
16,C=C1CC23CCC4[C@@](C)(CCC[C@@]4(C)C(=O)O)C2CCC1C3 (some centres not stated),-7.69% [at 114 µM] (inactive)
17,CC1(C)O[C@]23C[C@H]1C[C@H](OC(=O)c1ccoc1)[C@]2(C)[C@@H](OC(=O)c1ccoc1)CCC3(C)O (some centres not stated),4.77% (inactive)
